Screens as filed in PubChem.
Peg3 prom inh: inhibitors of Peg3 promoter; HeLa PEG-Prom luciferase reporter, luminescence, overnight; inhibition, % at 20 µM; 1.7% of 360,000 active; AID 588405;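 active = inhibition of at least 50% at 20 µM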
HIF-2a block: inhibitors of HIF-2a; 786-0 RCC cells HIF-2a reporter, luciferase luminescence, overnight; 0.72% of 360,000 active; inhibition, % at 18.8 µM;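 active = inhibition of the luminescence signal of 40% or more relative to plate controls, in a single-dose primary screen at 18.75 µM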
Beta2AR agonist: human beta-2 adrenergic receptor agonism by FAP; P07550; Am2.2-beta2AR cells, FAP receptor internalization, flow cytometry; response, % (concentration not given with the values); 0.43% of 340,000 active; AID 504454;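 active = response above a set limit, near 3 SD of response in nonfluorescent compounds, cut at about 42% in these data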
Target sequence (P07550 whole entry, looked up): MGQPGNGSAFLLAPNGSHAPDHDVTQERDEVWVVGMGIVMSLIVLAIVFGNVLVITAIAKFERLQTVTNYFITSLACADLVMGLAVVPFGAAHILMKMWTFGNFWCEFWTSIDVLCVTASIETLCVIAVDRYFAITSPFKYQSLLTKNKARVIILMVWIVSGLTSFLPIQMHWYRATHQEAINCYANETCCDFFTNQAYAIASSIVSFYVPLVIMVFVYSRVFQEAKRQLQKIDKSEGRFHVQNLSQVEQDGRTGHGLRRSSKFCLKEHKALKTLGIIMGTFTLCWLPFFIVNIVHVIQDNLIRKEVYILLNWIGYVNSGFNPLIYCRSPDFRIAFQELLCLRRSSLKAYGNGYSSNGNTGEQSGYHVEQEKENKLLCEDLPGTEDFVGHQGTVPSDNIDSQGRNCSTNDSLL
KKLEB tox: reduces viability of KKLEB cystic fibrosis airway cells | KKLEB CF airway cells viability, ATPlite luminescence, overnight; stronger effect = lower value; cells stimulated with P. aeruginosa culture filtrate | activity change (cytotoxicity), % at 5 µM | 0.36% of 360,000 active;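 active = corrected activity change at or below -50% at 5 µM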
CF NFkB inh: cystic fibrosis NF-kB activation inhibition; 0.86% of 360,000 active; inhibition, % at 5 µM; AID 588850; KKLEB NF-kB-GFP reporter, PAF-induced, GFP fluorescence overnight;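 active = at least 50% inhibition at 5 µM, scaled per plate between neutral and stimulator controls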;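 note: PAF is a Pseudomonas aeruginosa culture filtrate used as stimulus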
MITF TRPM1 inh: inhibitors of MITF-driven TRPM1 promoter in melanoma cells | SK-MEL-5 TRPM1 promoter luciferase, 24 h | 0.83% of 330,000 active | inhibition, % at 12.5 µM;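 active = mean inhibition across replicates of 60% or more, whatever share of single replicates reaches that level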
Mdm2 MdmX conf: Mdm2/MdmX (human) interaction inhibition, confirmed | shares compounds with HIF-2a block | SaOS-2 split-luciferase Mdm2/MdmX complementation, luminescence | inhibition, % at 8 µM | 99% of 740 active | AID 504601;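 active = mean inhibition of the luminescence signal across two replicates at or above 26 percent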
HIF-2a conf: HIF-2a inhibition, single concentration confirmation. shares compounds with HIF-2a block. 786-0 RCC cells, HIF-2a luciferase reporter luminescence, overnight. inhibition, % at 18.8 µM. 56% of 1,800 active;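 active = mean inhibition across four replicates of at least 40 percent at the single tested concentration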
HIF-1a counter: counter-screen for HIF-2a inhibitors: HIF-1a inhibition in MiaPaCa-2 cells | shares compounds with HIF-2a block | MiaPaCa-2 HIF-1a luciferase reporter, desferoxamine, overnight | inhibition, % at 18.8 µM | 72% of 1,800 active | AID 651589;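 active = mean inhibition of the reporter signal across four replicates at the single tested dose of 50% or more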
Each line names hits and unclear results; the compound was inactive in the other large screens (follow-up assays come after a bar, where shown). An excerpt weighted towards active compounds, which were near 2.8% of everything screened.

O=C(CCOc1ccccc1)N1CCCC(Nc2ccccc2)C1 (stereo not drawn)	none (no result: Beta2AR agonist, MITF TRPM1 inh)
CCCCCCCCCCCCCCCCn1cc[n+](CC(C)=O)c1	Peg3 prom inh 96, HIF-2a block 56, KKLEB tox -67, CF NFkB inh 67 | HIF-2a conf 64 | HIF-1a counter 106
CCOC(=O)Oc1ccc2oc(=O)cc(C)c2c1	none
Cc1ccc(/C=C2\SC(=S)N(CCCC(=O)Nc3ccc(O)cc3)C2=O)cc1	HIF-2a block 79.7 | Mdm2 MdmX conf 56.8
Nc1nc(Cl)cc(NCCc2ccc(O)cc2)n1	none
COc1cc(C(Nc2ccccn2)c2ccc3ccc(C)nc3c2O)cc(OC)c1O (stereo not drawn)	Peg3 prom inh 102.1, HIF-2a block 93.5, CF NFkB inh 74.0 | Mdm2 MdmX conf 102.5
OCC[n+]1ccc(/C=C/c2c[nH]c3ccccc23)cc1	none
COC(=O)[C@@]12C[C@@H](CC(=O)N3CCOCC3)C(=O)N(Cc3ccccc3)C1=CCC(C)(C)C2	none (no result: Peg3 prom inh, Beta2AR agonist, KKLEB tox, CF NFkB inh, MITF TRPM1 inh)
CCOc1ccccc1C(=O)Nc1ccc2nc(N3CCN(c4ncccn4)CC3)cc(C)c2c1	none (no result: Peg3 prom inh, HIF-2a block, Beta2AR agonist, KKLEB tox, CF NFkB inh, MITF TRPM1 inh) | Mdm2 MdmX conf 98.0
CC(C)(C)C(=O)Cn1ncc(Cl)c(Cl)c1=O	Peg3 prom inh 103.9, HIF-2a block 94.9, MITF TRPM1 inh 91.3 | HIF-2a conf inactive | HIF-1a counter 105.7
O=C(Nc1cccc(S(=O)(=O)N2CCCCC2)c1)c1ccc([N+](=O)[O-])o1	Peg3 prom inh 53, HIF-2a block 64, CF NFkB inh 88, MITF TRPM1 inh 80 | HIF-2a conf inactive | HIF-1a counter 104
O=C(OCn1ncc(Cl)c(Cl)c1=O)c1ccc(F)cc1	none (no result: Peg3 prom inh, HIF-2a block, Beta2AR agonist, KKLEB tox, CF NFkB inh, MITF TRPM1 inh) | Mdm2 MdmX conf 103.5
O=S(=O)(CCSc1nc2ccccc2o1)c1nc2ccccc2s1	HIF-2a block 57, CF NFkB inh 57 | HIF-2a conf 70 | HIF-1a counter 90
CCCCCCN1C[C@H](n2cc(COC(=O)c3ccccc3)nn2)[C@@H](O)C[C@@H]1c1ccccc1	none (no result: Beta2AR agonist, MITF TRPM1 inh)
CC(C)COc1ccc(C(=S)N2CCCC2)cc1	HIF-2a block 57.4 | HIF-2a conf 57.5 | HIF-1a counter inactive
C/C1=C\CCC2C(/C=C(\C)CC1)OC(=O)C2CN1CCCCC1 (stereo not drawn)	none
COC(=O)C[C@@H]1C=C[C@@H](NC(=O)C2CCC2)[C@@H](CO)O1	none (no result: Peg3 prom inh, Beta2AR agonist, KKLEB tox, CF NFkB inh, MITF TRPM1 inh)
COc1cccc(NC(=O)CSc2nc3c([nH]c4ccccc43)c(=O)n2C)c1	Peg3 prom inh 59, HIF-2a block 51 | HIF-2a conf inactive | HIF-1a counter inactive
Nc1c(C(=O)Nc2ccc(S(=O)(=O)N3CCCC3)cc2)sc2nc3cc4c(cc3cc12)CCC4	none
COc1ccc(C(=O)c2ccc(CC(=O)O)s2)cc1	HIF-2a block 59 | HIF-2a conf 66 | HIF-1a counter 61
Cc1ccc2c(c1)S/C(=C/c1ccc[n+](C)c1)N2CCO	none
COc1ccc(C2NC(=O)NC(C)=C2C(=O)OC2CCCC(C)C2)cc1 (stereo not drawn)	Peg3 prom inh 52, HIF-2a block 41 | HIF-2a conf inactive | HIF-1a counter inactive
COc1cccc(C(C)(O)c2nc(-c3cc4ccccc4o3)cs2)c1 (stereo not drawn)	none (no result: Beta2AR agonist, MITF TRPM1 inh)
COc1ccc(/C=C2\SC(=O)N(CCNC(=O)Cn3[nH]c(=O)c4ccccc4c3=O)C2=O)cc1	HIF-2a block 44.6 | HIF-2a conf 77.2 | HIF-1a counter inactive
CCC(C)(C)c1ccc(OCCCC[n+]2ccc(C)cc2)c(C(C)(C)CC)c1	none (no result: Peg3 prom inh, HIF-2a block, Beta2AR agonist, KKLEB tox, CF NFkB inh, MITF TRPM1 inh) | Mdm2 MdmX conf 102
